PubChem BioAssay (NCATS)
Results filed as inconclusive are left out. A call without a number means that no potency is given here. The source made the active and inactive calls. Calls come from the whole dose curve; as a rule, active = well fitted inhibition curve with a large enough effect; inconclusive = small, poorly fitted or top-dose-only effect; inactive = flat fitted curve, though single readings scatter. Numbered stars: 1 amine (or outer) side, 2 acyl side, 3 side chain; on linkers, the order of the positions; unused ones are H or OH. Bridge positions count the residues as written; N and C are the ends. Square brackets hold non-standard residues; d marks the D form. Peptide text beside a SMILES is read from it. I, II: the chains in the order shown. Actinocin(9to1) = Cc1c2oc3c(C)ccc(C(=O)[*:1])c3nc-2c(C(=O)[*:2])c(N)c1=O; NMeV = CN[C@H](C(=O)O)C(C)C; Sar = CNCC(=O)O

Experiments:
Test in all cases: qHTS profiling for inhibitors of Plasmodium falciparum proliferation (AID 504749); note: nearly all actives have a fitted effect of over 60% in size
Conditions in all cases: P. falciparum in erythrocytes, SYBR Green DNA, 72 h; series mostly up to 28.7 µM
[1] = tested on: C2A
Summary of the method: (§1)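 Infected RBCs, 0.3% parasitemia/2.5% Hct final; cpd 72 h, 37 C, 5% CO2; lysis buffer with saponin/triton/SYBR Green I, o/n RT dark; FI 485/535; norm. to artemisinin (0.29 uM) and DMSO.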

[2] = tested on: CP185
Summary of the method: as §1

[3] = tested on: CP191
Summary of the method: as §1

[4] = tested on: CP192
Summary of the method: as §1

[5] = tested on: CP194
Summary of the method: as §1

[6] = tested on: CP201
Summary of the method: as §1

[7] = tested on: CP203
Summary of the method: as §1

[8] = tested on: CP211
Summary of the method: as §1

[9] = tested on: CP215
Summary of the method: as §1

[10] = tested on: CP217
Summary of the method: as §1
Potency is the fitted concentration of half-maximal effect.

| Compound | Potency [1] | Potency [2] | Potency [3] | Potency [4] | Potency [5] | Potency [6] | Potency [7] | Potency [8] | Potency [9] | Potency [10] |
| --- | --- | --- | --- | --- | --- | --- | --- | --- | --- | --- |
| Cc1c(F)c(N2CCNC(C)C2)cc2c1c(=O)c(C(=O)O)cn2C1CC1 (stereo not drawn) | inactive | inactive | inactive | inactive | inactive | inactive | inactive | inactive | inactive | inactive |
| CC(=O)Nc1c(I)cc(I)c(C(=O)O)c1I | inactive | inactive | inactive | inactive | inactive | inactive | – | inactive | inactive | inactive |
| CCCCCC=CCC=CCCCCCCCC(=O)OCC | inactive | inactive | inactive | inactive | inactive | inactive | inactive | inactive | inactive | inactive |
| Cc1ncc(CSSCc2cnc(C)c(O)c2CO)c(CO)c1O | inactive | inactive | inactive | inactive | inactive | inactive | inactive | inactive | inactive | inactive |
| NC(CO)(CO)CO | inactive | inactive | inactive | inactive | inactive | inactive | inactive | inactive | inactive | inactive |
| CCOc1ccc2nc3cc(N)ccc3c(N)c2c1 | 6.31 µM (active) | 5.01 µM (active) | 5.01 µM (active) | 9.53 µM (active) | 15.1 µM (active) | 12 µM (active) | 16.9 µM (active) | – | 9.53 µM (active) | 7.08 µM (active) |
| CCOC(=O)OC(C)OC1=C(C(=O)Nc2ccccn2)N(C)S(=O)(=O)c2ccccc21 (stereo not drawn) | inactive | inactive | inactive | inactive | inactive | inactive | inactive | inactive | inactive | inactive |
| CCCCCCC[N+](CC)(CC)CCCCc1ccc(Cl)cc1 | 1.58 µM (active) | 2 µM (active) | 2 µM (active) | 2.03 µM (active) | 2.28 µM (active) | 2.56 µM (active) | 1.81 µM (active) | 1.44 µM (active) | 2.03 µM (active) | 2.82 µM (active) |
| CC1(C)CCC(NC(=O)[C@@H](N)CCC(=O)O)CC1 | inactive | inactive | inactive | inactive | inactive | inactive | inactive | inactive | inactive | inactive |
| CCN1CCC[C@H]1CNC(=O)c1c(OC)ccc(Br)c1OC | inactive | inactive | inactive | inactive | inactive | inactive | inactive | inactive | inactive | inactive |
| CCN(CC)C(=O)N1CCN(C)CC1 | inactive | inactive | inactive | inactive | inactive | inactive | inactive | inactive | inactive | inactive |
| C[C@@H]1C(=O)NC2=Nc3cccc(Cl)c3CN21 | inactive | inactive | inactive | inactive | inactive | inactive | inactive | inactive | inactive | inactive |
| CCCCOc1ccc(C(=O)CCN2CCCCC2)cc1 | inactive | inactive | inactive | inactive | inactive | inactive | inactive | inactive | inactive | inactive |
| CC(C)(CO)[C@@H](O)C(=O)NCCCO | inactive | inactive | inactive | inactive | inactive | inactive | inactive | inactive | inactive | inactive |
| O=c1ccc2ccccc2o1 | inactive | inactive | inactive | inactive | inactive | inactive | inactive | inactive | inactive | inactive |
| OCc1ccccc1O | inactive | inactive | inactive | inactive | inactive | inactive | inactive | inactive | inactive | inactive |
| O=C1CCC(c2ccc(-n3ccnc3)cc2)=NN1 | inactive | inactive | inactive | inactive | inactive | inactive | inactive | inactive | inactive | inactive |
| COc1ccc(/C=C/C(=O)c2ccc(OC)cc2OC)cc1 | 11.2 µM (active) | 8.91 µM (active) | 3.16 µM (active) | 13.5 µM (active) | 12 µM (active) | 8.49 µM (active) | 13.5 µM (active) | 6.75 µM (active) | 6.75 µM (active) | 5.01 µM (active) |
| O=S1(=O)c2cccc3cccc(c23)N1CCCN1CCN(c2ccc(F)cc2)CC1 | inactive | inactive | inactive | inactive | inactive | inactive | inactive | inactive | inactive | inactive |
| CC(=O)Oc1ccc(C(=C2CCCCC2)c2ccc(OC(C)=O)cc2)cc1 | inactive | inactive | inactive | inactive | inactive | inactive | inactive | inactive | inactive | inactive |
| CCN1CCCC1=O | inactive | inactive | inactive | inactive | inactive | inactive | inactive | inactive | inactive | inactive |
| CN=C(NC#N)NCCSCc1csc(N=C(N)N)n1 | inactive | inactive | inactive | inactive | inactive | inactive | inactive | inactive | inactive | inactive |
| N[C@H](CO)C(=O)O | inactive | inactive | inactive | inactive | inactive | inactive | inactive | inactive | – | inactive |

| Compound | Potency [1] | Potency [2] | Potency [3] | Potency [4] | Potency [5] | Potency [6] | Potency [7] | Potency [8] | Potency [9] | Potency [10] |
| --- | --- | --- | --- | --- | --- | --- | --- | --- | --- | --- |
| CC(=O)OCC(=O)NCCCOc1cccc(CN2CCCCC2)c1 | inactive | inactive | inactive | inactive | inactive | inactive | inactive | – | inactive | inactive |
| CCCCN1CCCC1C(=O)Nc1c(C)cc(C)cc1C (stereo not drawn) | inactive | inactive | inactive | inactive | inactive | inactive | – | inactive | inactive | inactive |
| CC(=O)OCC(=O)[C@@]1(OC(C)=O)[C@@H](C)C[C@H]2[C@@H]3C[C@H](F)C4=CC(=O)C=C[C@]4(C)[C@@]3(F)[C@@H](O)C[C@@]21C | inactive | inactive | inactive | inactive | inactive | inactive | – | inactive | – | inactive |
| COc1ccc(C2C(=O)c3ccccc3C2=O)cc1 | inactive | inactive | inactive | inactive | inactive | inactive | – | inactive | inactive | inactive |
| CC(C)COC(=O)OCN1C(=O)CN(CCN2CC(=O)N(COC(=O)OCC(C)C)C(=O)C2)CC1=O | inactive | inactive | inactive | inactive | inactive | inactive | – | inactive | inactive | inactive |
| CN(C)CCCOc1nn(Cc2ccccc2)c2ccccc12 | inactive | inactive | inactive | inactive | inactive | inactive | – | inactive | inactive | inactive |
| CCC(=O)c1c(O)cc(O)cc1O | inactive | inactive | inactive | inactive | inactive | inactive | – | inactive | inactive | inactive |
| COc1ccc(CCN2CCC(Nc3nc4ccccc4n3Cc3ccc(F)cc3)CC2)cc1 | 2.51 µM (active) | 3.55 µM (active) | 2.24 µM (active) | 12 µM (active) | 9.53 µM (active) | 7.57 µM (active) | – | 15.1 µM (active) | – | 3.55 µM (active) |
| CC(C)(C(=O)c1cccnc1)c1cccnc1 | inactive | inactive | inactive | inactive | inactive | inactive | – | inactive | inactive | inactive |
| CCCCCCCCCCCCCCCC[N+](C)(C)CC | 3.55 µM (active) | 3.98 µM (active) | 3.98 µM (active) | 4.78 µM (active) | 6.01 µM (active) | 6.75 µM (active) | – | 4.78 µM (active) | 9.53 µM (active) | 5.62 µM (active) |
| CCCN1CCCC[C@H]1C(=O)Nc1c(C)cccc1C | inactive | inactive | inactive | inactive | inactive | inactive | – | inactive | inactive | inactive |
| CCN1CCN(c2cc3c(cc2F)c(=O)c(C(=O)O)cn3C2CC2)CC1 | inactive | inactive | inactive | inactive | inactive | inactive | – | inactive | inactive | inactive |
| N[C@@H](Cc1cnc[nH]1)C(=O)O | inactive | inactive | inactive | inactive | inactive | inactive | – | inactive | inactive | inactive |
| Nc1cc(Cl)c(NC2=NCCN2)c(Cl)c1 | inactive | inactive | inactive | inactive | inactive | inactive | – | inactive | inactive | inactive |
| Nc1ccc(C(=O)Nc2ccccc2N)cc1 | inactive | inactive | inactive | inactive | inactive | inactive | – | inactive | inactive | inactive |
| CC(=O)N(O)CCCCCNC(=O)CCC(=O)N(O)CCCCCNC(=O)CCC(=O)N(O)CCCCCN | inactive | inactive | inactive | inactive | inactive | inactive | – | inactive | inactive | inactive |
| CN1C2CCC1CC(OC(=O)c1c[nH]c3ccccc13)C2 (stereo not drawn) | inactive | inactive | inactive | inactive | inactive | inactive | – | inactive | inactive | inactive |
| CC(C)(Oc1ccc(Cl)cc1)C(=O)O | inactive | inactive | inactive | inactive | inactive | inactive | – | inactive | inactive | inactive |
| CN1C(CCl)Nc2cc(Cl)c(S(N)(=O)=O)cc2S1(=O)=O (stereo not drawn) | inactive | inactive | inactive | inactive | inactive | inactive | – | inactive | inactive | inactive |
| CCC(C(=O)OCCN(CC)CC)c1ccccc1 (stereo not drawn) | inactive | inactive | inactive | inactive | inactive | inactive | – | inactive | inactive | inactive |
| Nc1ccc(C(=O)O)cc1 | inactive | inactive | inactive | inactive | inactive | inactive | – | inactive | inactive | inactive |
| Cc1c2oc3c(C)ccc(C(=O)N[C@@H]4C(=O)N[C@H](C(C)C)C(=O)N5CCC[C@H]5C(=O)N(C)CC(=O)N(C)[C@@H](C(C)C)C(=O)O[C@@H]4C)c3nc-2c(C(=O)N[C@@H]2C(=O)N[C@H](C(C)C)C(=O)N3CCC[C@H]3C(=O)N(C)CC(=O)N(C)[C@@H](C(C)C)C(=O)O[C@@H]2C)c(N)c1=O (I: T[dV]P[Sar][NMeV] / II: T[dV]P[Sar][NMeV]; ester I:1-I:C, II:1-II:C; linker I:N-II:N via Actinocin(9to1)) | 0.0056 µM (active) | 0.0045 µM (active) | 0.0045 µM (active) | 0.006 µM (active) | 0.0054 µM (active) | 0.0076 µM (active) | – | 0.006 µM (active) | 0.0054 µM (active) | 0.0071 µM (active) |
